From PubChem
The list is not random: actives were taken first. Their share in the collection is about 1.7%.
KCNH2 3.1 block: blocks the human KCNH2 3.1 channel isoform; U2OS KCNH2 3.1, thallium flux FluxOr; stronger effect = lower value; activity change, % (tested at about 1.8 µM); actives 0.95% (n = 340,000);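 active means maximum activity change below -70%; inconclusive means maximum activity change from -70% to -50%; inactive means maximum activity change above -50%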;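 further: thallium influx rate constant from kinetic fluorescence after stimulation buffer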
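Normalized rate constant (relative to positive and negative DMSO controls) derived from a 2 min kinetic fluorescence read after stimulation; U2OS cells expressing the 3.1 isoform via virus at 1.77 x 10^8 /mL.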
RXFP1 agonist: RXFP1 (human) receptor agonism | Q9HBX9 | HEK293T-RXFP1 cAMP TR-FRET, 30 min; response scale: percent of porcine relaxin response, buffer zero | Potency, µM (series often up to 57.5 µM), actives largely listed as activators | actives 0.3% (n = 370,000) | AID 2676; active means well fitted activation curve with a large enough effect; inconclusive means small, poorly fitted or top-dose-only effect; further: nearly all actives have a fitted effect of over 60% in size
Target sequence (Q9HBX9 whole entry, looked up): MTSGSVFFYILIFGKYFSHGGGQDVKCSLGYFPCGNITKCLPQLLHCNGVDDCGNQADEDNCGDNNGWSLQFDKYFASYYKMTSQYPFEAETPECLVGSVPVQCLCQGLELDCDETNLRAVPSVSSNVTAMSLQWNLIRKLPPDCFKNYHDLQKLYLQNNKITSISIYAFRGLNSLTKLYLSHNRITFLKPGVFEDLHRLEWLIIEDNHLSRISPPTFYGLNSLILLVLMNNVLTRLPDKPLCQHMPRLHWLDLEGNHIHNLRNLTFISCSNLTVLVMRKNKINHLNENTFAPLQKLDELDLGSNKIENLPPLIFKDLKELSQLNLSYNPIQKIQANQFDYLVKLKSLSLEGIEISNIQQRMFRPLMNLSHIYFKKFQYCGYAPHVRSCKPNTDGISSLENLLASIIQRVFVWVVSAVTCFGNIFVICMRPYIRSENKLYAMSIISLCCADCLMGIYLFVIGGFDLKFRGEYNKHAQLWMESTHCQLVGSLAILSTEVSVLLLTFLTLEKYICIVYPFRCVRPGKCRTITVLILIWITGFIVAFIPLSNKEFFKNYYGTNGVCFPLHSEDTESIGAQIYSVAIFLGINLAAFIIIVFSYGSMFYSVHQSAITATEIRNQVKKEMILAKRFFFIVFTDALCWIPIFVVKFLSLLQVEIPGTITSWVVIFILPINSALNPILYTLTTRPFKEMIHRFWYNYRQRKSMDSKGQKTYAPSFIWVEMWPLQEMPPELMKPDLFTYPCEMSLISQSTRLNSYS
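HEK293T cells stably expressing RXFP1 were pretreated with the PDE4 inhibitor Ro 20174, exposed to compounds for 30 min at 37C, lysed, and cAMP was read by TR-FRET. Data normalized to buffer (basal) and 29 nM porcine relaxin (100%).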
hERG WT inh: inhibitors of human wildtype KCNH2 potassium channel; U2OS, BacMam KCNH2, thallium flux FluxOr; stronger effect = lower value; Q12809; actives 0.37% (n = 340,000); activity change, % at 1.84 µM;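 active means maximum activity change below -70%; inconclusive means maximum activity change between -70% and -50%; inactive means maximum activity change above -50%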
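U2OS cells transduced with wild-type KCNH2 virus are loaded with FluxOr dye for 45 min, and thallium flux is measured in kinetic reads before and after stimulation buffer. Rate constants are normalized to DMSO controls.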
pAkt inh: inhibitors of Akt phosphorylation; Neuro2A IGF-stimulated pAkt S473 HTRF, 20 min; stronger effect = lower value; activity change, % for hits at 50 µM; actives 0.32% (n = 360,000); AID 651550; in the data active means activity change below about -80%; inconclusive means mostly about -51% to -80%
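Neuro2A cells in DMEM with 0.5% FBS, overnight at 37 deg C, given compound at single 50 µM final, then IGF (6 nM final) for 20 min at 37 deg C. Lysed; phospho-Akt Ser473 by HTRF after 24 h, 665/615 ratio.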
RXFP1 antag: blocks the human relaxin receptor RXFP1. activity change, negative = inhibition, % at 57.5 µM. HEK293-RXFP1, relaxin-stimulated cAMP HTRF, 30 min; stronger effect = lower value. AID 1259400. actives 0.59% (n = 350,000). Q9HBX9;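 active means activity change of -60% or lower, but not beyond a set lower limit; inconclusive means change between -60% and -40%, or beyond the set limit; inactive means change above -40%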
Hits are given with their value; . = inactive; ? = inconclusive; / = no result shown.

SMILES | KCNH2 3.1 block | RXFP1 agonist | hERG WT inh | pAkt inh | RXFP1 antag
CCOc1ccc2[nH]c(C)c(CN3CCN(C)CC3)c(=O)c2c1 | . | . | . | / | .
CCOc1cccc(CN2CCCC(C(=O)c3cc(Cl)ccc3OC)C2)c1O (stereo not drawn) | -115.0 | . | -105.0 | . | .
Cc1c(O)ccc2c(CN3CCN(C/C=C/c4ccccc4)CC3)cc(=O)oc12 | -96.6 | . | -75.5 | . | .
CC1OC(CC(=O)O)CC2=C1C(=O)c1c(O)cccc1C2=O (stereo not drawn) | . | / | . | . | -63
CCOC(=O)/C(C#N)=C1/SC(C)C(=O)N1c1ccc(Br)cc1 (stereo not drawn) | . | . | . | . | .
CS(=O)(=O)N1CCN(C(=O)C2c3ccccc3Oc3ccccc32)CC1 | -185 | . | . | / | .
CCOC(=O)CSc1nnc(Cc2ccccc2)n1-c1ccc(C)cc1 | . | . | . | . | .
CCOc1ccccc1Cn1c(=O)sc2ccccc21 | . | . | . | . | -87
Cc1ccc(C)c(N(C(=O)c2snc(C(N)=O)c2N)C(C(=O)NCC2CCCO2)c2ccc(C)o2)c1 (stereo not drawn) | . | . | . | . | -86.9
O=C(CNC(=O)/C(=C/c1ccccc1)NC(=O)c1ccc(Br)cc1)OCc1ccccc1 | -85 | . | . | . | .
CCCCN(C)C(=O)Cn1cnc2sc(C)c(S(=O)(=O)N3CCN(c4ccccc4OC)CC3)c2c1=O | . | . | . | . | .
CN(CC(=O)Nc1ccc(Cl)c(C(F)(F)F)c1)C(=O)CCCc1nc2ccccc2c(=O)[nH]1 | . | . | . | . | .
c1ccc(CN2CCN(Cc3c[nH]c4ccccc34)CC2)cc1 | . | . | . | . | .
CN(C(=O)COC(=O)CSc1ccc([N+](=O)[O-])cc1)C1CCS(=O)(=O)C1 (stereo not drawn) | . | . | . | . | -101
O=C(CNC(=O)c1ccccc1F)OCC(=O)N1CCCc2ccccc21 | . | . | . | . | .
Cc1ccc(NS(=O)(=O)c2ccc3c(c2)CCN3C(=O)C2CC2)c(C)c1 | / | . | / | / | /
C1=C[C@H]2CC[C@@H]1N(c1ccccc1)O2 | . | / | . | . | /
COc1cc(C(F)(F)F)c(C(=O)N(C)Cc2cccc(Cl)c2)cn1 | . | . | . | . | .
COc1ccc(-n2c(Cc3cc(=O)[nH]c(=O)[nH]3)nnc2SCC(=O)Nc2cc(C(F)(F)F)ccc2Cl)cc1 | / | . | . | . | .
CC(C)Sc1nc(NCc2ccco2)c2c3c(sc2n1)COC(C)(C)C3 | . | . | . | -118% | .
C=CCn1c(SCn2nnc3ccccc3c2=O)nc2scc(-c3cccs3)c2c1=O | . | . | . | . | .
COc1ccc(-c2cccc(-c3cc(=O)oc4cc(OC)cc(OC)c34)c2)cc1 | ? | / | . | . | /
O=C(Nc1ccc([N+](=O)[O-])cn1)c1cc(-c2cccc(Cl)c2)nc2ccccc12 | ? | . | ? | . | .
N#C/C(=C/c1ccc(N2CCCCC2)o1)C(=O)Nc1ccc2ccccc2c1 | -72 | . | . | . | .
Cn1nc(-c2ccc(N3CCCCC3)c(NC(=O)c3ccco3)c2)c2ccccc2c1=O | . | . | . | . | .
SMILES | KCNH2 3.1 block | RXFP1 agonist | hERG WT inh | pAkt inh | RXFP1 antag
OCC1(Cc2ccccc2)CCN(C2CCN(c3ccc(F)c(F)c3)CC2)CC1 | -91 | . | . | . | ?
CC(C)=CCOc1ccc(/C=C/C(=O)c2ccc(OCC=C(C)C)cc2OCC(=O)O)cc1 | / | / | / | / | -102
Cc1ccc(-n2ncc3c(N4CCN(c5ccccc5)CC4)ncnc32)cc1C | / | . | / | / | .
O=C(COc1cccnc1[N+](=O)[O-])Nc1ccc2c(c1)OCO2 | . | . | / | . | .
Cc1cc(C)nc(NC(C)(C)C(=O)O)n1 | . | . | / | . | .
CCN1C(=O)[C@H]2[C@@H](c3ccc(C)cc3)N3C(=O)N(c4cccc(Br)c4)C(=O)[C@@]3(C)[C@H]2C1=O | -80 | / | . | . | /
COc1ccc(-c2nc(CNS(=O)(=O)c3ccc(Br)cc3)cs2)cc1 | / | . | / | / | .
O=S(=O)(Nc1ccc(-c2cn3c(n2)SCC3)cc1)c1cccs1 | . | . | . | . | .
CCOC(=O)c1c(NC(=O)COC(=O)c2ccc(O)cc2)sc(C(=O)NC)c1C | . | / | . | . | .
O=C(O)CCCCCCCCCCP(=O)(c1ccccc1)c1ccccc1 | . | . | . | . | .
O=C(CSc1nnnn1C1CCCCC1)Nc1ccc(F)cc1 | . | . | . | . | .
COc1ccc(Nc2cc(C(=O)NCCCN3CCOCC3)c3ccccc3n2)cc1 | . | . | . | . | .
COc1ccc(/C=N/NC(=S)Nc2cc(C(F)(F)F)ccc2Cl)cc1 | . | . | . | . | ?
COc1ccc(CC2(CO)CCN(C(C)COc3ccccc3)CC2)cc1 (stereo not drawn) | -94.1 | . | . | . | .
CCCOC(=O)c1ccc(NC(=O)C2CCCO2)cc1 (stereo not drawn) | . | . | . | -119% | .
O=C(Nc1ccc(Br)cc1)N1CCCCCCC1 | . | . | . | -110.4% | .
CCOC(=O)N/N=C\c1ccc(OC(=O)c2ccco2)cc1 | . | . | -154 | . | .
Cc1ccc(CNC(=O)c2ccc3c(c2)nc(C)n3-c2cc(C)cc(C)c2)cc1 | / | . | / | / | .
O=C(/C=C/c1ccc(Cl)cc1)Nc1ccc(N2CCCCC2)cc1 | . | . | . | / | .
O=C(CNS(=O)(=O)c1ccc(F)c(Cl)c1)NCCc1ccccc1 | . | . | . | . | .
O=C(O)/C=C/c1cccnc1 | . | . | . | . | .
COc1cc(-c2cc(OC)c3c(C)oc(C)c3c(=O)c2)ccc1OC(=O)c1cccc(Cl)c1 | / | . | / | / | -76.2
Cc1ccc(Cl)cc1N1CCN(C(=O)C2CCN(Cc3nc(-c4cccc(Cl)c4)oc3C)CC2)CC1 | / | . | / | / | /
COc1ccccc1-c1noc(CSc2nnc(Cc3ccccc3)n2-c2ccc(C)c(C)c2)n1 | / | . | / | / | -64.8
CCCCSc1nnc2c(n1)OC(c1ccc(Br)s1)N(C(C)=O)c1ccccc1-2 (stereo not drawn) | / | . | / | / | .
CCOc1cc(/C=C(\C#N)C(=O)Nc2cccc(C(=O)O)c2)cc(Br)c1OC(=O)c1ccc(OC)cc1 | -111.6 | . | . | . | -89.1
CCCC12CN3CC(C)(CN(C1)C3c1ccc(OC)cc1)C2=O (stereo not drawn) | . | . | . | . | .
N#Cc1ccsc1NC(=O)C1CCN(S(=O)(=O)c2cccs2)CC1 | . | . | . | . | -70
